High-throughput results deposited in PubChem BioAssay by Johns Hopkins Ion Channel Center.
Sampled rows, rich in hits. Any-hit rate of the full collection: about 1.6%.
KCNQ2 block = rat KCNQ2 potassium channel inhibitors, primary screen, cell-based, CHO-K1, FluxOR thallium flux, B-score | Potassium voltage-gated channel subfamily KQT member 2 (Rattus norvegicus), O88943 | 20 min; active compounds read low | B-score at 10 µM | 310,000 tested, 1.1% active | AID 2156, 2009;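 active = fluorescence ratio B-score at most minus 3 library SDs, with starting brightness B-score within 2 library SDs, cut at about -5.5 in these data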
Target sequence (O88943 whole entry, looked up): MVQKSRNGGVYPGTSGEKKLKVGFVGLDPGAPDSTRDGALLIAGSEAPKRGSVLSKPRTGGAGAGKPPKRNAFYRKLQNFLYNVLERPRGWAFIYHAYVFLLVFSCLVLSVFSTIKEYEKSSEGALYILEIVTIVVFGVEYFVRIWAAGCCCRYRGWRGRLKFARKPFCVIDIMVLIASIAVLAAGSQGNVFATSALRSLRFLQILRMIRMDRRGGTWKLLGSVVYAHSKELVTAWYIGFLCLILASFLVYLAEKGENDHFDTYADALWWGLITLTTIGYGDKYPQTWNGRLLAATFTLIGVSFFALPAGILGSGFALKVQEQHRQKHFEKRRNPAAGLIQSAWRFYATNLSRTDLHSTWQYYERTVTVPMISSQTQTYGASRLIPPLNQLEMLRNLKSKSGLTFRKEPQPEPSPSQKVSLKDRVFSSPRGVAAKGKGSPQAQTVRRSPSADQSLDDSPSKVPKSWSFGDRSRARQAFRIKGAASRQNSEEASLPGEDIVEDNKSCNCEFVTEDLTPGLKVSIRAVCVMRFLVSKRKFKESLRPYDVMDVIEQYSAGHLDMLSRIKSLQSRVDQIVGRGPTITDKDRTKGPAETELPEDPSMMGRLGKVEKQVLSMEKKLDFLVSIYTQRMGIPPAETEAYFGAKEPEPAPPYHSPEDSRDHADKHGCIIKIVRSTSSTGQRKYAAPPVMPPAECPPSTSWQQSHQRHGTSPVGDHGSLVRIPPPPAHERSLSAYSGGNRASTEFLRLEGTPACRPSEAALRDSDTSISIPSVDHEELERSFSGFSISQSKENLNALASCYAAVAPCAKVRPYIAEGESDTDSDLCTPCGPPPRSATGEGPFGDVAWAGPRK
KCNQ2 pot = potentiators of rat KCNQ2 potassium channel; Potassium voltage-gated channel subfamily KQT member 2 (Rattus norvegicus), O88943; CHO-K1 KCNQ2, FluxOR thallium flux fluorescence; active compounds read high; B-score at 10 µM; 310,000 tested, 0.54% active; AID 2239, 2010;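 active = fluorescence ratio B-score at least 3 SD of library B-scores, with initial fluorescence B-score within 3 of them, cut at about 5.3 in these data; same plate scores as AID 2156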;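 note: B-score of peak minus minimum over baseline fluorescence ratio after K+ and Tl+ stimulus; positive B-score means potentiation of KCNQ2 with more thallium influx and brighter signal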
Starred values were filed as active, the others as inactive; ! = a repeat was not active.

For COC(=O)c1ccccc1NC(=O)c1cn(-c2ccc(C)c(C)c2)c(=O)c2ccccc12 the results were KCNQ2 block inactive.
For O=C(COc1ccccc1)NCCSCc1ccc(Cl)cc1 the results were KCNQ2 block -6.6* and KCNQ2 pot -6.6.
For O=C(Nc1cccc(Cl)c1)N(CCN1CCOCC1)Cc1ccccc1F the results were KCNQ2 block inactive.
COc1ccc(C(=O)Nc2nc(-c3cccs3)cs2)cc1 was read as KCNQ2 block inactive and KCNQ2 pot 1.4.
For Oc1c(Br)cc(Br)cc1C=Nc1ccc2c(c1)OCCO2 the results were KCNQ2 block inactive and KCNQ2 pot 2.9.
For CCCNCc1cc(Br)ccc1OCC(=O)NCCc1ccccc1 the results were KCNQ2 block inactive and KCNQ2 pot 0.72.
For COc1ccc(/C(N)=N/OC(=O)CC2CCCCC2)cc1OC the results were KCNQ2 block inactive and KCNQ2 pot 0.35.
COc1ccccc1N1CCN(C(=O)CSc2ncnc3scc(-c4ccccc4)c23)CC1 was read as KCNQ2 block inactive.
`CC(C(=O)NC1CCCCC1)N(Cc1ccccc1)C(=O)c1snc(C(N)=O)c1N` (configuration not stated) gave KCNQ2 block inactive.
Cc1ccc(-c2c(C(=O)NNC(=S)NCC3CCCO3)csc2C)cc1 (configuration not stated) was read as KCNQ2 block inactive.
Screening Cc1c(-c2ccccc2)cnc2c(C)cccc12 returned KCNQ2 block inactive.
CCOc1ccc(NC(=S)N2CCC(C(O)(c3ccccc3)c3ccccc3)CC2)cc1 was read as KCNQ2 block inactive and KCNQ2 pot 6.5*.
Screening COc1ccc(C)cc1NC(=O)C(Sc1nnc(Nc2ccccc2F)s1)c1ccccc1 (configuration not stated) returned KCNQ2 block -6.3* and KCNQ2 pot -6.3.
`CC(C)Cc1ccc(CN2CCCC(NC(=O)c3nn(C)c(=O)c4ccccc34)C2)cc1` (configuration not stated) gave KCNQ2 block -7.8* and KCNQ2 pot -7.8.
`CN1CCC(N(C)C(=S)NC(=O)c2cc(-c3cccc(Br)c3)nc3ccccc23)CC1` gave KCNQ2 block inactive and KCNQ2 pot 1.1.
Fc1ccccc1Cc1noc(CN2CCN(c3ccc(Cl)cn3)CC2)n1 was read as KCNQ2 block -5.6* and KCNQ2 pot -5.6.
For CN(C(=O)c1cnccn1)c1c(N)n(Cc2ccccc2)c(=O)[nH]c1=O the results were KCNQ2 block inactive and KCNQ2 pot 0.51.
`CCCn1nc(C(=O)NNC(=O)Cc2ccc(S(=O)(=O)N3CCOCC3)s2)c2ccccc2c1=O` gave KCNQ2 block inactive and KCNQ2 pot 0.01.
`CC(NC(=O)c1ccc(CS(C)(=O)=O)cc1)c1cccc2ccccc12` (configuration not stated) gave KCNQ2 block inactive and KCNQ2 pot 0.4.
For Cc1onc(-c2ccccc2)c1C(=O)NCCc1c[nH]c2ccccc12 the results were KCNQ2 block -5.7* and KCNQ2 pot -5.7.
`CC(C)c1nc(SCC(=O)N2CCOCC2)c2c(=O)n(C)c(=O)n(C)c2n1` gave KCNQ2 block inactive and KCNQ2 pot 1.8.
`COc1cc(C2NC(=O)CCC2[N+](=O)[O-])cc(Br)c1OC` (configuration not stated) gave KCNQ2 block inactive.
Cc1cc(OCc2cc(C(=O)N(C)Cc3ccccn3)no2)cc(C)c1Cl was read as KCNQ2 block inactive.
For CN(C)c1cc2c(cc1NC(=O)c1ccccc1Cl)n(C)c(=O)n2C the results were KCNQ2 block inactive and KCNQ2 pot 0.98.
CCN1CCN(S(=O)(=O)c2ccc(Cl)c(C(=O)Nc3ccccc3N3CCCCC3)c2)CC1 was read as KCNQ2 block -5.6* and KCNQ2 pot -5.6.
`CN(CC(=O)Nc1ccccc1Br)C(=O)CNC(=O)c1ccc(Oc2ccccc2)cc1` gave KCNQ2 block inactive.
`Cc1c(O)cccc1C(=O)N[C@@H](CSc1ccccc1)[C@H](O)CN1C[C@H]2CCCC[C@H]2C[C@H]1C(=O)NC(C)(C)C` gave KCNQ2 block -5.7*! and KCNQ2 pot -5.7.
`CCCCn1cnc2sc(-c3ccccc3)cc2c1=O` gave KCNQ2 block inactive and KCNQ2 pot 0.71.
CCN(CC)CCNC(=O)c1ccc(NC(=O)c2cn(-c3ccc(F)cc3)nc2-c2cccc(OC)c2)cc1 was read as KCNQ2 block inactive.
`COc1cc(C(=O)OCC(C)=O)cc(NC(=O)c2ccco2)c1OC` gave KCNQ2 block inactive.
For Oc1cc(Br)ccc1C=Nc1ccc(N2CCCCC2)cc1 the results were KCNQ2 block -5.8* and KCNQ2 pot -5.8.
`COc1ccccc1-c1cnn2c(NCCc3ccccc3)cc(C)nc12` gave KCNQ2 block -7.1* and KCNQ2 pot -7.1.
Screening CCN(CC(=O)Nc1ccc2c(c1)OCCO2)C(=O)CC(NC(C)=O)c1ccccc1 (configuration not stated) returned KCNQ2 block inactive.
`CCOC(=O)C1CCN(C(=O)c2cc3ccccc3oc2=O)CC1` gave KCNQ2 block inactive.
Cc1onc(-c2ccccc2Cl)c1C(=O)Nc1ccc(N2CCOCC2)cc1 was read as KCNQ2 block inactive.
For Cc1cc(C)n(-c2nc3ccccc3c(=O)n2OCCOc2ccccc2)n1 the results were KCNQ2 block -5.6* and KCNQ2 pot -5.6.
CCn1ccnc1CN(C)Cc1cn(-c2cc(C)ccc2C)nc1-c1ccccc1 was read as KCNQ2 block -8.2* and KCNQ2 pot -8.2.
Screening Cc1ccc(NC(=O)CSCC(=O)Nc2cc(Cl)ccc2N2CCOCC2)cc1 returned KCNQ2 block inactive and KCNQ2 pot 3.2.
Screening CN(CCOc1ccc(Br)cc1)CC(O)COc1ccc(C#N)cc1 (configuration not stated) returned KCNQ2 block inactive.
`CC(O/N=C\c1ccccc1O)C(=O)Nc1ccccc1C(=O)N1CCOCC1` (configuration not stated) gave KCNQ2 block inactive and KCNQ2 pot 1.5.
`CCOC(=O)C1CCCN(C2=C(NS(=O)(=O)c3ccc(Br)cc3)C(=O)c3ccccc3C2=O)C1` (configuration not stated) gave KCNQ2 block -6.7* and KCNQ2 pot -6.7.
`CCCCSCCCNC(=O)Nc1ccc(C)c(C)c1` gave KCNQ2 block inactive and KCNQ2 pot 8.7*.
Screening O=C(NCCCn1ccnc1)c1cc(-c2cccc(O)c2)on1 returned KCNQ2 block inactive.
`Cc1cccc(NC(=O)C2CCCN(S(=O)(=O)c3cccs3)C2)c1C` (configuration not stated) gave KCNQ2 block inactive.
COc1ccc(NC2CCCN(C(=O)c3ccccc3N3CCOCC3)C2)cc1OC (configuration not stated) was read as KCNQ2 block inactive and KCNQ2 pot 1.3.
O=C(O)CC1(CC(=O)N2CCOCC2)CCCC1 was read as KCNQ2 block inactive.
`Cc1cc2nnc(SCC(=O)NCc3cccs3)n2c2ccccc12` gave KCNQ2 block inactive.
`Cc1nn(Cc2cccc(C(N)=O)c2)c(C)c1Br` gave KCNQ2 block inactive and KCNQ2 pot 0.55.
O=C(NCCS(=O)(=O)N1CCC2(CC1)OCCO2)c1ccccc1 was read as KCNQ2 block inactive and KCNQ2 pot 0.49.
`COc1cc(CNCCO)cc(Br)c1OCc1ccccc1Cl` gave KCNQ2 block inactive.
